# Measurements from article PMC5540273 (PLoS ONE, 2017).
# Tested on: EPHB6
# Details: concentration: 1 μM,replicates: in singlicate; n = 1
# 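Note: KINOMEscan kinase panel screen.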
row,SMILES,%Inh [%]
1,CNC(=O)c1ccccc1Nc1nc(Nc2cccc(CS(C)(=O)=O)c2)ncc1C.O=CO [GSK1520489],92.8
2,O=C(Nc1n[nH]c2cc(-c3ccco3)ccc12)C1CC1 [SB-737447],34
3,CSc1nccc(-c2c(-c3ccc(F)cc3)ncn2CCCN2CCOCC2)n1.Cl [SB-217146],0
4,COc1cccc(CNC(=O)NC2CCN(c3ccnc(Nc4cc(OC)c(OC)c(OC)c4)n3)C2)c1 (stereo not shown) [GSK1379765],92.6
5,Cn1cc(-c2cccc3c(N)c(C(N)=O)nnc23)cn1,16
6,Cc1ccc(Nc2ccnc(Nc3ccc4c(c3)CS(=O)(=O)C4)n2)cc1O.Cl [GW579362],91.7
7,CC(C(=O)NC1CCN(c2ccnc(Nc3ccc(F)cc3)n2)C1)c1ccc(Cl)cc1 (stereo not shown) [GSK1379713],0
8,COc1cc2c(Nc3ccc(NC(=O)c4ccccc4)cc3)ncnc2cc1OCCCN1CCOCC1 [GSK301329],79
9,N#Cc1cccc(C(=O)NC2CCN(c3ccnc(Nc4ccc(F)cc4)n3)C2)c1 (stereo not shown) [GSK1379708],0
10,CN1CCN(CCCNc2nccc(-c3c(-c4ccc(F)cc4)nn4cc(C(N)=O)ccc34)n2)CC1 [GW622475],44
11,O=C(Nc1cccc(C(F)(F)F)c1)c1cccc(Oc2ccc3nccn3n2)c1,12
12,COC(=O)Nc1nc2cc(Oc3ccc(NC(=O)Nc4cc(C(F)(F)F)ccc4Cl)cc3)ccc2[nH]1.Cl [GW697465],83
13,Cn1ccc2ncnc(Oc3ccc(NC(=O)Nc4ccnc(C(F)(F)F)c4)c(Cl)c3)c21,36
14,Cc1cccc2c(-c3ccncc3)c(-c3ccc(F)cc3)nn12.Cl [GW461487],26
15,COc1cccc(C2=C(Nc3cccc(Cl)c3)C(=O)NC2=O)c1 [SB-341556],29
16,OCCn1cc(-c2cnc3nnn(Cc4ccc5ncccc5c4)c3n2)cn1,17
17,CC(=O)c1c(-c2ccncc2)[nH]c(-c2ccncc2)c1C [GW493036],0
18,Cn1ccc2ncnc(Oc3ccc(NC(=O)Nc4cncc(C(F)(F)F)c4)c(Cl)c3)c21,66
19,O=c1[nH]cc(-c2ccc(O)cc2)c2sc(-c3ccncc3)cc12 [GSK1033723],0

row,SMILES,%Inh [%]
1,COC(=O)c1cccc(NC(=O)NC2CCN(c3ccnc(NCc4ccc(F)cc4)n3)CC2)c1 [GSK1379860],0
2,Cn1ccc2ncnc(Oc3ccc(NC(=O)Nc4cccc(C(F)(F)F)c4)c(F)c3)c21,97.6
3,Cl.c1ccc(Oc2ccc(Nc3ccnc4cc(-c5ccc(CN6CCNCC6)o5)ccc34)cc2)nc1 [GW567142],96.2
4,CS(=O)(=O)c1cccc(CNc2nc(Nc3ccc4c(c3)[C@@H]3C[C@@H]4CNC3=O)ncc2C(F)(F)F)c1,72
5,C[C@@H](Oc1cc(-n2cnc3ccc(-c4ccncc4)cc32)sc1C(N)=O)c1ccccc1Cl [GSK483724],0
6,CCOC(=O)N1CCC(n2cnc(-c3ccc(F)cc3)c2-c2ccnc(N)n2)CC1 [SB-219952],30
7,Cn1ccc2ncnc(Oc3ccc(NC(=O)Nc4cc(C(C)(C)C)on4)c(Cl)c3)c21,64
8,Cc1n[nH]c2cc(Nc3ccnc(Nc4cccc(CN5CCOCC5)c4)n3)ccc12 [GW682569],87
9,NC(=O)c1ccc(-c2cc3ncnc(SCC(=O)O)c3s2)cc1,62
10,Cc1ccc(CC(=O)N2CCc3cc(-c4cn(C)c5ncnc(N)c45)ccc32)cc1 [GSK2634758],53
11,COc1ccc(Nc2nccc(N3CCC(NC(=O)c4cccc(C#N)c4)C3)n2)cc1 (stereo not shown) [GSK1379730],0
12,Cn1ccc2ncnc(Oc3ccc(NC(=O)Nc4cccc(C(F)(F)F)c4)c(Cl)c3)c21,90
13,O=C(Nc1ccccc1)c1cccc(Oc2ccc3nccn3n2)c1,64
14,Cn1ccc2ncnc(Oc3ccc(NC(=O)Nc4cnn(C(C)(C)C)c4)c(Cl)c3)c21,48
15,CCn1c(-c2nonc2N)nc2cncc(CNC3CCNCC3)c21.Cl [SB-747651],0
16,COc1cc2nccc(Nc3ccc(Oc4ccccc4)cc3)c2cc1OC.Cl [GI261656],90.9
17,Cl.Cl.NC[C@H](CC1CCCCC1)NC(=O)c1ccc(-c2ccnc3[nH]ccc23)s1 [GSK1581428],12
18,Cc1cccc(-c2nc(Nc3ccncc3)c3sccc3n2)n1 [GW869641],30
